# Screening data from PubChem.
# Pf growth 48h – Primary qHTS for delayed death inhibitors of the malarial parasite plastid, 48 hour incubation | P. falciparum luciferase growth in erythrocytes, 48 h | Potency, µM (series often up to 28.7 µM), for the others: at the top dose activity change, negative = inhibition, most hits filed as inhibitors | hit rate 5.9% among 310,000 | AID 504832, 2011; active means well fitted inhibition curve with a large enough effect; inconclusive means small, poorly fitted or top-dose-only effect, or another doubt; inactive means no such curve, though single readings can be large or run the other way; further: potency means the concentration at half of the fitted maximal effect; on the % scale 0 is the no-effect control and ±100 the full control effect
#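 Cell-based growth assay: transgenic P. falciparum expressing firefly luciferase, cultured in red cells within RPMI 1640 containing 0.5% w/v Albumax, 24 mM bicarbonate and gentamycin. A drop in luciferase activity indicates inhibition.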
# Cycloheximide cs – Cycloheximide Counterscreen for Small Molecule Inhibitors of Shiga Toxin; hit rate 12% among 300,000; cell reporter, cycloheximide protein synthesis inhibition counterscreen; max response, %; in the data active means max response mostly above about 13%, no sharp cut-off; inactive means mostly below about 14%; further: read at 38.3 µM for the half of the compounds with a filed dose; 0% is about no effect
# Pf growth 96h – Primary qHTS for delayed death inhibitors of the malarial parasite plastid, 96 hour incubation | Potency, µM (top dose mostly 28.7 µM), without a hit: top-dose activity change, negative = inhibition, actives largely listed as inhibitors | hit rate 6.9% among 320,000 | P. falciparum luciferase reporter growth, 96 h | AID 504834, 2011; active means well fitted inhibition curve with a large enough effect; inconclusive means small, poorly fitted or top-dose-only effect, or another doubt; inactive means no such curve, though single readings can be large or run the other way; further: potency means the concentration at half of the fitted maximal effect; on the % scale 0 is the no-effect control and ±100 the full control effect
#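 Two parasite generations (96 h, 37 C, 5% CO2) of compound exposure in infected erythrocytes (0.05% parasitemia, 2% hematocrit). Luciferase-reporter P. falciparum; decreased luminescence indicates inhibited growth, aimed at apicoplast-acting delayed death.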
# NS1 function inh – qHTS Assay for Inhibitors of Influenza NS1 Protein Function | Potency, µM (top dose mostly 46.1 µM), inactives show top-dose activity, positive = more growth | hit rate 0.4% among 270,000; further: potency means the concentration at half of the fitted maximal effect; actives are rising curves; nearly all actives have a fitted effect of over 50% in size
#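 Read-out: OD600 growth recovery of NS1-expressing budding yeast. Cells grown overnight at 30C in -URA glucose medium, washed, resuspended and diluted 1:100 in 2% galactose assay medium, pH 6.0. Same strain lacking NS1 served as positive control.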
# SARS PLpro yeast – qHTS of Yeast-based Assay for SARS-CoV PLP; hit rate 0.19% among 330,000; Potency, µM (doses to about 32.9 µM), for inactives: top-dose activity, positive = growth rescue, usual class: activators; S. cerevisiae expressing SARS-CoV PLpro, growth rescue; further: potency means the concentration at half of the fitted maximal effect; 0% is about no effect; nearly all actives have a fitted effect of over 55% in size
# Shiga inhibitor – A qHTS for Small Molecule Inhibitors of Shiga Toxin; Vero cells, Shiga toxin protein synthesis inhibition reporter; inhibition, % at 38.7 µM; hit rate 9.2% among 290,000; in the data active means inhibition mostly above about 28%, no sharp cut-off; inactive means mostly below about 43%; further: 0% is about no effect
# * marks the source's active call; other numbers are inactive results; ? = inconclusive; . = no result shown; [ ] = dose if it differs, or a comment. An excerpt weighted towards active compounds, which were near 21% of everything screened. Unless noted, the call rests on the fitted dose curve.
SMILES,Pf growth 48h,Cycloheximide cs,Pf growth 96h,NS1 function inh,SARS PLpro yeast,Shiga inhibitor
COc1cc(/C=C/C(=O)O)cc(S(=O)(=O)N2CCCc3ccccc32)c1OC,-2%,12*,?,5%,-1%,13
O=C(N/N=C\c1ccc(F)cc1)c1ccc(F)cc1,241%,47*,-10%,.,-3%,75*
Nc1nccc(/C=C/c2c(F)cccc2Cl)n1,39%,28*,44%,-8%,0%,68*
O=C(CC1Sc2ccccc2NC1=O)OCC(=O)N1CCc2ccccc21 (stereo unspecified),-9%,32*,?,8%,1%,92*
CC(C)(C)n1ncc2c(=O)n(CC(=O)N3CCCC3)cnc21,-3%,8,18%,.,0%,-7
COc1cccc(-c2csc(N3CCN(C(=O)NC45CC6CC(CC(C6)C4)C5)CC3)n2)c1,12µM*,1,-24%,?,-5%,8
O=C(Nc1nnc(Cc2ccccc2)s1)c1ccccc1,85%,17*,?,12%,19%,39*
Cc1ccc(-c2nc(N3CCN(C)CC3)c3ccccc3n2)cc1,?,12*,31%,1%,-6%,11
CC(C)c1nnc(NC(=O)COc2ccccc2[N+](=O)[O-])s1,97%,20*,106%,0%,0%,96*
CC(=O)C[C@H](O)CC(=O)[C@H]1OC(=O)CCCCCCCCc2ccccc21,.,.,.,.,2%,.
Cc1cc(C)c2cc3c(N)c(C(=O)Nc4c(C)[nH]c(=O)[nH]c4=O)sc3nc2c1,-19%,15,-22%,1.4µM*,-15%,-6
Cc1cccc(N(CC(=O)NC2CCCCC2)C(=O)CCCC(=O)Nc2ccccn2)c1,12µM*,1,-22%,-13%,-17%,11
CCCc1cc(=O)n2nc(N3CCC(C(=O)Nc4cccc(C(C)=O)c4)CC3)sc2n1,-18%,-3,-19%,2%,1%,-2
O=C(CCl)Nc1cccc(S(=O)(=O)N2CCCCCC2)c1,6.6µM*,9,5.2µM*,-18%,29%,-6
COc1ccc(-c2csc(NC(=O)Cc3ccccc3)n2)cc1OC,?,21,-12%,12%,6%,16
Cc1ccc(O)c(C(=O)c2cnc(/N=C(\N)N(C)C)nc2)c1,8%,-7,19%,8%,6%,3
CC1CCC(NC(=O)c2cccc(S(=O)(=O)NCc3ccccc3)c2)CC1 (stereo unspecified),?,.,-1%,.,.,.
C=CCOc1c(CNc2ncn[nH]2)cccc1OCC,-24%,5,9.3µM*,1%,1%,0
CC(C)c1ccc(S(=O)(=O)N2CCN(C(=O)CN3C(=O)c4ccccc4C3=O)CC2)cc1,.,.,.,.,16%,.
CC(=O)Nc1ccc(NC(=O)Cn2c(=O)n(-c3ccc(C)cc3)c(=O)c3oc4ccccc4c32)cc1,3%,-1,?,.,0%,40
NC(=O)N/N=C/c1cn(-c2ccccc2)nc1-c1ccccc1,-51%,31*,?,.,-4%,60*
CC(C)(C)c1ccc(OCc2ccc(C(=O)Nc3cccnc3)o2)cc1,?,75*,-19%,0%,-10%,157*
O=C(Nc1ccc2c(c1)OCCO2)c1ccco1,209%,40*,?,1%[9.22 µM],-15%,112*
Cc1ccc(S(=O)(=O)N2CCCCC2)cc1NC(=O)c1cncc(Br)c1,?,.,?,.,-4%,.
C=CCSc1nnc(-c2cc(C(C)(C)C)nn2Cc2ccc(F)cc2)n1C,13µM*,-3,9.3µM*,2%,0%,7
CC(=O)n1nc(-c2ccccc2)nc1NCc1ccc(F)cc1,2%,20*,.,-7%,-2%,46
O=C(Nc1nnc(Cc2ccccc2)s1)c1cccs1,40%,25*,20%,-12%,-6%,41
O=C(Cn1cnc2ccccc21)NCCCN1CCOCC1,13%,24*,.,-10%,2%,25*
